Bioassay records from PubChem.
AID504770 – growth inhibition of E. coli YBA685, primary screen, V. cholerae RctB inhibitors; E. coli YBA685 rctB-dependent plasmid, OD600 growth, 3 h; hits give low values; z-score (concentration not given with the values); 0.27% of 130,000 active; AID 504770, 2011; in the data active = z-score below about -2, passing the limit was not always enough
Polio RdRp inh – poliovirus RdRp elongation inhibitors, primary screen, biochemical, fluorescence polarization, total intensity; 0.66% of 150,000 active; % elongation, % (compound at 16.7 µg/mL); poliovirus polymerase elongation; hits give low values; Genome polyprotein (Poliovirus type 1 (strain Mahoney)), P03300; in the data active = % elongation below about 90%
Target sequence (P03300 1749-2209 limits assumed): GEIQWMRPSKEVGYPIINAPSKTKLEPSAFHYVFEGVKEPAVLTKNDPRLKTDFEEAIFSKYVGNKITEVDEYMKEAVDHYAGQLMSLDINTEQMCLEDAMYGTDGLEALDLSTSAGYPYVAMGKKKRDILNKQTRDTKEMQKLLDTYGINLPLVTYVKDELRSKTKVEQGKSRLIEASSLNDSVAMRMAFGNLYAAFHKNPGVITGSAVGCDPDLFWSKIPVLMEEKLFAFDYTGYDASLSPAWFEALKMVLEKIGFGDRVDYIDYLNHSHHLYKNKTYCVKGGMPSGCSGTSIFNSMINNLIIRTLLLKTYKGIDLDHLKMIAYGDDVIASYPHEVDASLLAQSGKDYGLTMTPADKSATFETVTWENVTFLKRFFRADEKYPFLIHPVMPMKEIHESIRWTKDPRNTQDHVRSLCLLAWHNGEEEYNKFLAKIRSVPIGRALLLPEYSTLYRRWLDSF
Mtb MenB inh – M. tuberculosis MenB inhibitors, primary screen, biochemical, absorbance; 1,4-dihydroxy-2-naphthoyl-CoA synthase (Mycobacterium tuberculosis (strain ATCC 25618 / …; MenB enzyme assay, absorbance read-out; inhibition, % (test concentration not listed); 0.43% of 100,000 active; in the data active = inhibition above about 21%, passing the limit was not always enough
MbtI inh – MbtI salicylate synthase inhibitors, primary screen, biochemical, fluorescence intensity. inhibition, % (no concentration beside the values). P9WFX0. AID 493033, 2011. purified MbtI enzyme, fluorescence intensity read-out. 0.89% of 100,000 active; in the data active = inhibition mostly above about 56%, no sharp cut-off; inactive = mostly below about 77%
Numbers stand for hits; - = inactive; . = not tested or not shown; ! = repeats disagree. Compounds with a hit are over-represented: about 1.4% of the library has one in this group of screens.

SMILES	AID504770	Polio RdRp inh	Mtb MenB inh	MbtI inh
CCn1cc(S(=O)(=O)N2CCC3(CC2)OCCO3)cn1	-	-	-	-
C=CCOC(=O)c1sc(N2CCCC2=O)c(C(=O)OCC)c1C	-	-	-	-
Cc1cccc(NC(=O)CSc2nncc(=O)[nH]2)c1	-	-	-	58
O=C(Nc1ccc2c(c1)SC1=NCCN12)C(F)(F)F	-	-	-	-
O=C(O)COc1ccc(-c2nnco2)cc1	-	89.0	-	-
C/C(=N\NC(=Nc1ccccc1)c1ccccn1)c1ccccn1	-	-	-	65
CC1CCN(C(=O)CSc2nnnn2C2CC2)c2ccccc2S1 (centres undefined)	-	-	-	-
CCO/C=C1/C(=O)N(c2ccc(S(=O)(=O)N3CCOCC3)cc2)C(=O)c2ccccc21	-	-	-	-
O=C(CCN1C(=O)NC2(CCCC2)C1=O)N1CCC(c2nc3ccccc3s2)CC1	-	-	-	-
Cc1ccc(S(=O)(=O)Nc2ccc(N=NN3CCCCC3)cc2)cc1	-6.8	-	-	-
CCCCCCSc1n[nH]c(=O)[nH]c1=O	-	86.0	-	-
Cc1cc2oc(=O)cc(CSc3ncccn3)c2cc1Cl	-3.1	-	-	-
N=C(N)c1cccc(NC(=O)Nc2cccc(C(=N)N)c2)c1	-	88	-	.
Cc1cc(N2CCOCC2)cc(C)[n+]1[O-]	-	-	46	-
CC1CCCCN1C(=O)Cn1c(=O)cnc2ccccc21 (centres undefined)	-	-	-	-
O=c1oc2c(o1)=C(c1ccccc1)S(=O)(=O)C=2c1ccccc1	-	-	-	58
Cc1cccc(C(N)=S)c1	-	-	-	62
CSC(=S)N(c1ccccc1)c1ccccc1	-	-	.	-
O=C(Nc1cccc(Cl)c1)c1c(NC(=O)C(F)(F)F)sc2c1CCCC2	.	79	.	.
Cc1cc(C)c(C#N)c(=O)[nH]1	-	-	-	-
Cc1cc(C)c(Nc2nn3c(=O)c4cc5c(cc4nc3s2)OCO5)c(C)c1	.	87	.	.
CC(C)NC(=O)c1cccn2c(=O)c3c4c(sc3nc12)CCCC4	-	-	-	-
C/C(=N\NC(=O)Cc1cccs1)c1ccc(S(=O)(=O)N(C)C)cc1	-	-	-	-
COc1ccc(C2=CSC3=C(C(=O)c4cc(OC)c(OC)c(OC)c4)CCN23)cc1	-	-	-	-
N#Cc1ccc(C=Nc2ccc(I)cc2)cc1	-	-	-	.
SMILES	AID504770	Polio RdRp inh	Mtb MenB inh	MbtI inh
N#CC1=C(S)NC(=O)CC1c1ccco1 (centres undefined)	-	79	-	-
S=c1[nH]nc(-c2ccncc2)n1C1CC1	-	.	-	60
Cc1ccc(C(=O)Nc2cc(C)cc(C)c2)cc1	-	-	-	-
CCOc1cccc(CNCCN2CCOCC2)c1	-	-	-	-
O=C(NC1CCN(Cc2ccccc2)CC1)c1ccc(Cn2c(=O)c3ccccc3n(Cc3ccc(Cl)cc3)c2=O)cc1	.	-	.	.
CCCCn1c(-c2cc3c(s2)CCC3)nc2cc(S(N)(=O)=O)ccc21	-	-	-	-
COc1cc2ccc(=O)oc2c(OC2OC(CO)C(O)C(O)C2O)c1O (centres undefined)	-	-	-	.
O=C(CC1(c2ccc(Cl)cc2)C(=O)c2ccccc2C1=O)N1CCOCC1	-	-	-	-
COc1ccc(OC)c(CNC(=O)Nc2cn(CC(C)C)c(=O)c3ccccc23)c1	.	25	.	.
CC(C)(C)C1(O)C=C(O)C(=O)N1c1cccnc1 (centres undefined)	-	-	53	.
COC(=O)c1c(NC(=O)CCCOc2ccc(C(C)(C)C)cc2)sc2c1C(C(=O)OC)CC2 (centres undefined)	.	62	.	.
CCOC(=O)c1cc2c(ccn2-c2ccc(F)cc2)n1CC(=O)c1ccc2c(c1)OCCO2	-	-	-	-
CCCNC(=O)C1=NS(=O)(=O)c2ccccc2N1	-	-	-	-
Cn1c(CNC(=O)C2CCCCC2)cc2cc(Cl)ccc21	-	-	23	.
CCOC1(O)C(=O)c2ccccc2C(=O)C1(O)OCC (centres undefined)	-	.	.	-
CC1CCN(S(=O)(=O)c2ccc(S(=O)(=O)N3CCCN(Cc4ccccc4)C3)cc2)CC1	-	-	36	-
CC(=O)N1C(=O)C2(OCCO2)c2ccccc21	-	-	-	-
O=C(O)c1cccnc1SC1CC(=O)N(c2ccc(Cl)cc2)C1=O (centres undefined)	-	-	-	66
O=C1C(Sc2ccccc2)=C/C(=N/S(=O)(=O)c2cccs2)c2ccccc21	-	-	-	-
Cn1c(N)c(C#N)c2c(c1=S)CCCC2	-2.8	88	-	-
Oc1ccc(C(=S)N2CCCCC2)cc1	-	-	-	58
O=C(Cn1cnc2ccccc2c1=O)N1CCCCCC1	-	-	33	-
O=C1c2ccccc2C(=O)c2c1oc1c3c(ccc21)OCN(CC1CCCO1)C3 (centres undefined)	-	88.0	-	-
Oc1ccc(Cl)cc1Sc1cc(Cl)ccc1O	-7.1	-	-	.
CCCS(=O)(=O)c1nc2ccccc2n1CCN1CCOCC1	-	-	-	-
SMILES	AID504770	Polio RdRp inh	Mtb MenB inh	MbtI inh
Cc1[nH]c(=S)n(CC2CCCO2)c1C (centres undefined)	-	-	-	95
O=C1C=CC(=O)N1c1cc(C(F)(F)F)ccc1Cl	-	-	.	98
O=C(Nc1sc2c(c1C(=O)O)CCCC2)c1ccc(Br)cc1	-	85	-	.
NC(=S)c1cccc(Oc2ccccc2)c1	-	87	-	-
Cc1ccccc1Nc1nn2c(=O)c3ccc(C(=O)NCc4ccccc4)cc3nc2s1	.	-	.	.
Cc1ccc(C(=O)Nc2cccc(O)c2)cc1	-2.4	-	-	-
O=C(O)Cn1c2ccccc2c2n[nH]c(=S)nc21	-	-	-	90.1
Cn1c(N/C(=C\C(=O)c2cccs2)C(F)(F)F)nc2ccccc21	-2.7	-	.	-
O=C1NNC(=S)C1C1CC1 (centres undefined)	-	-	-	83
Cc1[nH]n(-c2nc3ccccc3s2)c(=O)c1C1OC(=O)c2ccccc21 (centres undefined)	-	-	-	95
CN(C)C1(CNCc2cnn(-c3ccccc3)n2)CCCCC1	-	88.0	-	-
CCn1nnc2cc(C(=O)OCC(=O)Nc3cc(F)ccc3F)ccc21	-	.	-	-
CCN(CC)Cc1cc(C(C)C)c(O)c(C(C)C)c1	-	.	.	.
CCCNc1ncccc1C(N)=O	-	-	35	-
O=C(CCN1c2ccccc2Sc2ccccc21)NC1=NCCS1	-	85	-	-
O=C(CON1C(=O)c2ccccc2C1=O)c1ccc(O)cc1O	-	-	-	-
CCc1ccc2[nH]c(C(=O)NCCc3ccccc3)cc2c1	-	-	-	-
COc1ccc(OC)c(-n2c(N)c(C#N)c3nc4ccccc4nc32)c1	-2.1	-	-	-
CC(=O)Nc1c(C(=O)N2CCN(C(=O)c3ccco3)CC2)oc2ccccc12	-	-	-	-
CCS(=O)(=O)C1=NSC2=NC(=O)/C(=C\c3ccco3)C(=N)N21	-	72	-	-
Nc1ccc2c(c1)OC1(O)c3ccccc3C(=O)C21O (centres undefined)	-	-	-	-
O=C(Cc1c[nH]c2ccccc12)OCC(=O)c1ccc(F)cc1	-	-	-	.
